Biological target: T1, NKX2-6 (Homo sapiens, UniProt A6NCS4 118-204, R150C)
T1 sequence: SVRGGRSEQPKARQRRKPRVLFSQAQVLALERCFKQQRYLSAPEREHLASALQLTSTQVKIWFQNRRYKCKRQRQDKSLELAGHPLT
Assay: PBM; 200 nM protein, PBS
Settings: dsDNA, one strand shown

Row | Sequence | binding signal
1 | AAAGTGAG | 10.8 upbm affinity estimate (log intensity, higher = more binding, comparable within an allelic series)
2 | GAGGCGGA | 9.49 upbm affinity estimate (log intensity, higher = more binding, comparable within an allelic series)
3 | TACAAGTA | 11.3 upbm affinity estimate (log intensity, higher = more binding, comparable within an allelic series)
4 | GAGTCTGC | 9.64 upbm affinity estimate (log intensity, higher = more binding, comparable within an allelic series)
5 | CCCTGCCA | 9.63 upbm affinity estimate (log intensity, higher = more binding, comparable within an allelic series)
6 | AGGCACCC | 9.55 upbm affinity estimate (log intensity, higher = more binding, comparable within an allelic series)
7 | CGCCCGTC | 9.36 upbm affinity estimate (log intensity, higher = more binding, comparable within an allelic series)
8 | CGCCTACA | 9.72 upbm affinity estimate (log intensity, higher = more binding, comparable within an allelic series)
9 | CATGCCGG | 9.42 upbm affinity estimate (log intensity, higher = more binding, comparable within an allelic series)
10 | AGTAAGTA | 11.1 upbm affinity estimate (log intensity, higher = more binding, comparable within an allelic series)
11 | GGGGCCAC | 9.87 upbm affinity estimate (log intensity, higher = more binding, comparable within an allelic series)
12 | CGCTCACC | 9.46 upbm affinity estimate (log intensity, higher = more binding, comparable within an allelic series)
13 | ACGGGGTC | 9.58 upbm affinity estimate (log intensity, higher = more binding, comparable within an allelic series)
14 | ACCTCCCC | 9.56 upbm affinity estimate (log intensity, higher = more binding, comparable within an allelic series)
15 | CGGACGGC | 9.24 upbm affinity estimate (log intensity, higher = more binding, comparable within an allelic series)
16 | ATACTTTG | 10.7 upbm affinity estimate (log intensity, higher = more binding, comparable within an allelic series)
17 | AAACGGCC | 9.82 upbm affinity estimate (log intensity, higher = more binding, comparable within an allelic series)
18 | AAGAGTAG | 10.8 upbm affinity estimate (log intensity, higher = more binding, comparable within an allelic series)
19 | CAAAGTGC | 11 upbm affinity estimate (log intensity, higher = more binding, comparable within an allelic series)
20 | ACCCGGCA | 9.55 upbm affinity estimate (log intensity, higher = more binding, comparable within an allelic series)

Row | Sequence | binding signal
21 | GCGGACCA | 9.48 upbm affinity estimate (log intensity, higher = more binding, comparable within an allelic series)
22 | CGCCAACC | 9.44 upbm affinity estimate (log intensity, higher = more binding, comparable within an allelic series)
23 | AACCGCCC | 9.72 upbm affinity estimate (log intensity, higher = more binding, comparable within an allelic series)
24 | AAGCCACG | 9.49 upbm affinity estimate (log intensity, higher = more binding, comparable within an allelic series)
25 | CCCGGGGA | 9.42 upbm affinity estimate (log intensity, higher = more binding, comparable within an allelic series)
26 | CGGTTAGC | 9.51 upbm affinity estimate (log intensity, higher = more binding, comparable within an allelic series)
27 | AGCCCCTG | 9.59 upbm affinity estimate (log intensity, higher = more binding, comparable within an allelic series)
28 | ACCGGTGG | 9.26 upbm affinity estimate (log intensity, higher = more binding, comparable within an allelic series)
29 | CCCGCACA | 9.66 upbm affinity estimate (log intensity, higher = more binding, comparable within an allelic series)
30 | GACGCCCC | 9.56 upbm affinity estimate (log intensity, higher = more binding, comparable within an allelic series)
31 | GATCCGAC | 9.56 upbm affinity estimate (log intensity, higher = more binding, comparable within an allelic series)
32 | AAAAAGTG | 11.2 upbm affinity estimate (log intensity, higher = more binding, comparable within an allelic series)
33 | CCGGTAGG | 9.6 upbm affinity estimate (log intensity, higher = more binding, comparable within an allelic series)
34 | CACCCCGC | 9.31 upbm affinity estimate (log intensity, higher = more binding, comparable within an allelic series)
35 | GCATGCGC | 9.48 upbm affinity estimate (log intensity, higher = more binding, comparable within an allelic series)
36 | CAGCCCTG | 9.44 upbm affinity estimate (log intensity, higher = more binding, comparable within an allelic series)
37 | GTAAGTAC | 11.7 upbm affinity estimate (log intensity, higher = more binding, comparable within an allelic series)
38 | CCCCGTTC | 9.42 upbm affinity estimate (log intensity, higher = more binding, comparable within an allelic series)
39 | AGAGTGGC | 10.9 upbm affinity estimate (log intensity, higher = more binding, comparable within an allelic series)
